Rows were chosen to be rich in hits. Some 10% of all compounds tested hit in one or more screens of this group.
JMJD2A Tudor inh – JMJD2A Tudor domain (human) inhibition; AlphaScreen JMJD2A-Tudor / H3K4me3 peptide binding; Potency, µM (titrated, usually from 114 µM), for inactives: at the highest dose activity change, negative = inhibition, most hits filed as inhibitors; 390,000 compounds, 4.4% hits; AID 504339; further: potency means the concentration at half of the fitted maximal effect; on the % scale 0 is the no-effect control and ±100 the full control effect; nearly all actives have a fitted effect of over 50% in size
G9a inh – G9a (human) methyltransferase inhibition; Q96KQ7; G9a H3K9 monomethylation, AlphaScreen, 2 h; Potency, µM (top dose mostly 102 µM), for the others: at the highest dose activity, negative = inhibition, usual class: inhibitors; 350,000 compounds, 8.8% hits; AID 504332; further: potency means the concentration at half of the fitted maximal effect; on the % scale 0 is the no-effect control and ±100 the full control effect; nearly all actives have a fitted effect of over 75% in size
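Methyltransferase reactions run at room temperature for 2 h (20 nM enzyme, 500 nM biotin-H3K9 peptide, 20 uM SAM) after a 15 min compound preincubation; product detected by AlphaScreen beads and anti-H3K9me1 antibody.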
HP1b binding inh – HP1-beta chromodomain-methylated histone interaction inhibition | P83916 | Potency, µM (top dose mostly 114 µM), inactives show at the top dose activity change, negative = inhibition, usual class: inhibitors | AlphaScreen HP1-beta / biotin-H3K9me3 peptide binding | 390,000 compounds, 0.56% hits; further: potency means the concentration at half of the fitted maximal effect; nearly all actives have a fitted effect of over 70% in size
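Compound inhibition of the preformed complex between 50 nM HP1-beta and 50 nM biotinylated H3K9me3 peptide was read by AlphaScreen. Buffer was PBS pH 7.4 with 0.01% Tween-20. Incubations ran 30 min at room temperature, with 10 ug/mL donor/acceptor beads.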
CtBP-E1A blk – inhibitors of CtBP/E1A interaction; AlphaScreen GST-E1A/His-CtBP binding, 1536-well; hits give low values; 340,000 compounds, 0.49% hits; activity change, % (no concentration beside the values); in the data active means activity change below about -65%; inconclusive means mostly about -30% to -63%; further: on the % scale 0 is the no-effect control and ±100 the full control effect
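GST-E1A and His-tagged CtBP (125 nM each as 5X stock) were preincubated with pin-transferred compound for 2 h at 37 °C in the dark, then glutathione donor and nickel acceptor beads were added for 1 h before AlphaScreen reading.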
Six1-Eya2 inh – inhibitors of human Six1/Eya2 interaction | 360,000 compounds, 0.56% hits | Q15475+O00167 | activity change, % (test concentration not listed) | AlphaScreen GST-Six1/His-Eya2 binding, biochemical; hits give low values | AID 651725; in the data active means activity change below about -65%; inconclusive means mostly about -30% to -63%; further: on the % scale 0 is the no-effect control and ±100 the full control effect
Target sequence (O00167 whole entry, looked up): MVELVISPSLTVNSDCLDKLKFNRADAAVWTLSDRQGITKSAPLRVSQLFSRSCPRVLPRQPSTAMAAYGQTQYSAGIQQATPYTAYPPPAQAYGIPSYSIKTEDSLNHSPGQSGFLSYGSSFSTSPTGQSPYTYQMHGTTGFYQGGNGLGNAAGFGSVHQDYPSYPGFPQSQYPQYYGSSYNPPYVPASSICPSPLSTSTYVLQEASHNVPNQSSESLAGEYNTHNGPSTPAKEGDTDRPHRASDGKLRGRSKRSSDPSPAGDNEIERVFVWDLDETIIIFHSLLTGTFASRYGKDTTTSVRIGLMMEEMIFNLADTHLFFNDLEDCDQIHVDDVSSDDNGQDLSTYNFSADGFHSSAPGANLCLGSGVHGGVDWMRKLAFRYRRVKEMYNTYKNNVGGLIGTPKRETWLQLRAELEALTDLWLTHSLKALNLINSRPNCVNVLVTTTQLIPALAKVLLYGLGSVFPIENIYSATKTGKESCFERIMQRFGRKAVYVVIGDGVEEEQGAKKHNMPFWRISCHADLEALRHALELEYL
Target sequence (Q15475 whole entry, looked up): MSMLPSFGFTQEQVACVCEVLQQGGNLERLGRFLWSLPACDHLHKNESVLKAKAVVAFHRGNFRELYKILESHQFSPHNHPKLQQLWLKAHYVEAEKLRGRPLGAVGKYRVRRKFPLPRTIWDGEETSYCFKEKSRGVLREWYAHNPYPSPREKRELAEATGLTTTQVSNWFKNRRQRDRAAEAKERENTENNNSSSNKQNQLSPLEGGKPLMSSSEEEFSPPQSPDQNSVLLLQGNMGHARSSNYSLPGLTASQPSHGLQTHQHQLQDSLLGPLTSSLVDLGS
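AlphaScreen luminescence read after one hour at 37 °C in darkness. Pin-transferred compounds met GST-Six1 and His-Eya2 protein (5X stock 250 nM/500 nM) plus glutathione donor and Ni-chelate acceptor beads (5X, 50 ug/mL).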
BAZ2B block – BAZ2B (human) inhibition; Q9UIF8; AlphaScreen BAZ2B-H3K14Ac peptide displacement; Potency, µM (doses to about 114 µM), for inactives: at the highest dose activity change, negative = inhibition, hits mostly inhibitors; 360,000 compounds, 4.4% hits; AID 504333; further: potency means the concentration at half of the fitted maximal effect; on the % scale 0 is the no-effect control and ±100 the full control effect; nearly all actives have a fitted effect of over 60% in size
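In this displacement format the biotinylated H3(5-23) peptide acetylated at Lys14 serves as ligand at 50 nM, with BAZ2B at 50 nM in PBS pH 7.4 containing 0.01% Tween-20. Donor and acceptor beads are 10 ug/mL final.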
* hit, by the source's call; ? = inconclusive; . = not tested or not shown; [ ] = remark or other dose. Unless noted, the call rests on the fitted dose curve; in most records, active means well fitted inhibition curve with a large enough effect; inconclusive means small, poorly fitted or top-dose-only effect; inactive means no such curve, though single readings can be large or run the other way.

SMILES | JMJD2A Tudor inh | G9a inh | HP1b binding inh | CtBP-E1A blk | Six1-Eya2 inh | BAZ2B block
O=C(O)c1cccc(NC(CNS(=O)(=O)c2ccc(Cl)cc2)c2ccccc2)c1 (stereo not drawn) | -23% | ? | 6% | 20 | 4 | 79µM*
Cc1cccc(C)c1NC(=O)NCCc1c[nH]c2ccccc12 | -21% | -3%[59 µM] | 5% | . | . | ?
CCc1ccc(Sc2cc(C(=O)NCCCN3CCC(C)CC3)c3ccccc3n2)cc1 | -31% | -31%[59 µM] | 19% | . | . | -12%
Cc1nnc(-c2ccccc2)c(=O)n1/N=C/c1c(O)ccc2ccccc12 | 56µM* | ? | 3% | -1 | -94* | 25µM*
O=C(NCCCN1CCN(c2ccccc2)CC1)c1ccc2nc(CCc3ccccc3)oc2c1 | ? | ? | -4%[57 µM] | . | . | -37%
CCOCCCn1c(=S)[nH]c2cc(C(=O)N3CCC(C(N)=O)(N4CCCCC4)CC3)ccc2c1=O | 22µM* | ? | 47% | -22 | 11 | 2%
CCOC(=O)C1CCCN(C(=O)c2nn(-c3ccc(OC)cc3)c(=O)c3c2c2ccccc2n3C)C1 (stereo not drawn) | -17% | 3%[59 µM] | 42% | . | . | .
CCOC(=O)N1CCN(C(=O)c2ccc3c(=O)n(-c4ccccc4F)c(=S)[nH]c3c2)CC1 | -12% | 50µM* | 77% | 22 | 10 | -15%
COc1ccc(CCN(C)C(=O)CN2C(=O)c3ccccc3S2(=O)=O)cc1OC | 79µM* | ? | ? | -2 | 0 | -2%
COc1ccc(-n2c(Cc3cccn3C)nnc2SCC(=O)Nc2cccc(F)c2)cc1 | ? | ? | 8% | -19 | -11 | ?
Cc1cc(O)cc(O)c1C(=O)Cc1cscn1 | -8% | -46% | 13% | 1 | 1 | -30%
COc1cc(NC(=O)c2nnn(CC(=O)Nc3ccccc3)c2N)cc(OC)c1 | 4% | 4%[59 µM] | 18% | . | . | 8%[57.1 µM]
CC1CCCN(CCC(=O)c2ccccc2)C1 (stereo not drawn) | 1% | . | 16%[57 µM] | 0 | 4 | .
CCCCN(CCCNC(=O)CN1N=C(c2ccccc2)CCC1=O)c1ccccc1 | ? | ? | -34% | . | . | ?
O=C(Cc1ccc(F)cc1)NCc1ccc2c(c1)CCN2C(=O)c1ccc(F)cc1 | -10% | 3%[59 µM] | 30% | . | . | -3%
COc1cc(/C=N/NC(=O)CCN2CCN(C)CC2)cc2c1OCO2 | 0.79µM* | 38% | ? | 10 | 9 | -12%
CC1CC(=O)NC(=O)N1Cc1ccccc1 (stereo not drawn) | 3% | . | 7%[57 µM] | 1 | -5 | .
Cc1cc(C(=O)OCC(=O)N2CC(=O)Nc3ccccc32)c(C)n1-c1ccccc1 | 56µM* | ? | ? | -11 | -24 | 50µM*
O=C(Cc1ccccc1)N/N=C/c1ccc(OC(=O)/C=C\c2ccco2)cc1 | 0% | ? | 21% | -65* | ? | -1%
CC(C(=O)NC1C=CS(=O)(=O)C1)N1C(=O)/C(=C/c2cccc(Cl)c2)SC1=S (stereo not drawn) | ? | 25µM* | -22% | -8 | -6 | ?
CCOC(=O)N1CCN(c2c(F)cc3[nH]c(=S)[nH]c3c2Br)CC1 | -22% | ? | 6% | -7 | -1 | -4%
COc1ccc2[nH]c3nc(SCC(=O)NNC(=O)c4ccc(OC)c(OC)c4)nnc3c2c1 | -19% | ? | 42% | 10 | -4 | 4%[57.1 µM]
COc1ccccc1NC(=O)c1cc2cc3ccc(OC)c(Cl)c3nc2s1 | 56µM* | 28µM* | 5%[57 µM] | . | . | 79µM*
Cc1ccc(Nc2nc(Nc3ccc(Cl)cc3)nc(N3CCOCC3)n2)cc1 | -2%[57.1 µM] | . | 1%[57 µM] | . | . | .
O=C(CBr)c1ccc([N+](=O)[O-])c(CS(=O)(=O)c2ccc(Cl)cc2)c1 | ? | 7.1µM* | 18% | . | 0 | -38%
SMILES | JMJD2A Tudor inh | G9a inh | HP1b binding inh | CtBP-E1A blk | Six1-Eya2 inh | BAZ2B block
CC1(C(=O)CSc2ncn[nH]2)CCC(=O)O1 (stereo not drawn) | . | 11µM* | . | . | . | 89µM*
CCN(CC)C(=O)c1sc(NC(=S)N2CCN(C(=O)C3CCCO3)CC2)c(C(=O)OC)c1C (stereo not drawn) | -17% | 50µM* | 27% | -1 | 0 | 2%
COc1ccc(-n2c(CCc3ccccc3)nnc2SCC(=O)c2ccccc2)cc1 | -35% | 8.9µM* | 0% | -13 | -6 | -37%
Cc1ccc(NCc2ccccc2O)c(C)c1 | ? | 45µM* | -8% | -19 | -18 | 32µM*
c1ccc(CN2CCN(CCCNc3ccc4nnc(-c5ccccc5)n4n3)CC2)cc1 | ? | -16% | 10% | -27 | -69* | 0%
COc1ccc(-c2[nH]ncc2C(=O)NCc2cccc(Cl)c2)cc1 | -15% | 1%[59 µM] | 18% | . | . | 5%
CC1CCCCN1C(=O)CSc1nnc(-c2ccccc2Cl)o1 (stereo not drawn) | -4% | 13µM* | -10% | . | . | 3%
CCc1ccc(C2CC(=O)c3c([nH]c(C(=O)OC4CCCCCC4)c3C)C2)cc1 (stereo not drawn) | -1% | -25%[59 µM] | 22% | . | . | 1%
O=C(O)c1cc(N/N=C/c2ccc(N3CCOCC3)s2)ccc1Cl | 45µM* | 2.2µM* | ? | -6 | ? | 50µM*
CCCCn1c(=N)n(CC(=O)c2ccco2)c2ccccc21 | -15% | 1%[12.7 µM] | 23% | 8 | 3 | -7%
Cc1ccc(S(=O)(=O)NCCc2nnc3ccc(SCC(=O)Nc4ccc(F)cc4F)nn23)cc1 | -2% | 0%[59 µM] | 32% | . | . | -1%
CCOC(=O)C1CCCN(S(=O)(=O)c2cc3c4c(c2)CCN4C(=O)CC3)C1 (stereo not drawn) | -10% | ? | 12% | 9 | 7 | -11%
Cc1ccc(CN2CCSc3ccc(C(=O)N4CCN(c5cc(C)ccc5C)CC4)cc32)cc1 | -26% | ? | 17% | . | . | -31%
COc1ccccc1N1C(=N)S/C(=C\c2ccc(-c3ccccc3C(=O)O)o2)C1=O | ? | 16µM* | -13% | 0 | ? | ?
CCOc1ccc(C(=S)N2CCCC2)cc1OCC | -6% | 10µM* | -10% | . | -4 | 6%
CCN1CCN(C(=O)c2ccc(-c3nc4ccccc4s3)s2)CC1 | -12% | -43% | 13% | . | -2 | 1%
O=C(/C=C/c1cccc([N+](=O)[O-])c1)NC(=S)Nc1ccccc1C(=O)O | . | 45µM* | . | . | . | -23%
Cc1ccc2nc(Cl)c3cc(C(=O)N(CCN(C)C)Cc4ccco4)sc3c2c1 | 45µM* | 50µM* | ? | -22 | -17 | .
C/C(=N\NC(=S)Nc1ccc(F)cc1)C1CC1 | 28µM* | ? | 15% | 10 | -2 | -35%
